Compound activity as filed in PubChem BioAssay.
CCHFV vOTU inh = CCHFV vOTU protease inhibitors, primary screen, biochemical, Pep-AMC substrate, fluorescence. 0.55% of 370,000 active. AID 651958, 2012. Crimean-Congo hemorrhagic fever virus L polyprotein viral ovarian tumor (vOTU) protease …. inhibition, % at 11.5 µM; also: 0% = vehicle wells with enzyme and 100% = no enzyme wells
GDH-TPI counter-1 = GDH-TPI coupling enzyme inhibitors, primary screen, artefact control for M. tuberculosis FBA inhibitor project, biochemical, absorbance, full deck; inhibition, % at 4.8 µM; GDH-TPI coupled enzyme counterscreen, NADH absorbance; 1.2% of 360,000 active; AID 588335, 2011;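 also: 0% = DMSO wells and 100% = wells lacking the enzyme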
RecA splice inh = Mtb RecA intein splicing inhibitors, primary screen, biochemical, fluorescence, HTS | Protein RecA (Mycobacterium tuberculosis (strain ATCC 25618 / H37Rv)), P9WHJ3 | cell-free RecA intein splicing | inhibition, % (test concentration not listed) | 0.75% of 290,000 active; in the data active = inhibition above about 30%; inconclusive = no clear call, values can overlap the other calls;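 also: 0% = vehicle wells and 100% = reference inhibitor control wells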
Target sequence (P9WHJ3 whole entry, looked up, canonical isoform): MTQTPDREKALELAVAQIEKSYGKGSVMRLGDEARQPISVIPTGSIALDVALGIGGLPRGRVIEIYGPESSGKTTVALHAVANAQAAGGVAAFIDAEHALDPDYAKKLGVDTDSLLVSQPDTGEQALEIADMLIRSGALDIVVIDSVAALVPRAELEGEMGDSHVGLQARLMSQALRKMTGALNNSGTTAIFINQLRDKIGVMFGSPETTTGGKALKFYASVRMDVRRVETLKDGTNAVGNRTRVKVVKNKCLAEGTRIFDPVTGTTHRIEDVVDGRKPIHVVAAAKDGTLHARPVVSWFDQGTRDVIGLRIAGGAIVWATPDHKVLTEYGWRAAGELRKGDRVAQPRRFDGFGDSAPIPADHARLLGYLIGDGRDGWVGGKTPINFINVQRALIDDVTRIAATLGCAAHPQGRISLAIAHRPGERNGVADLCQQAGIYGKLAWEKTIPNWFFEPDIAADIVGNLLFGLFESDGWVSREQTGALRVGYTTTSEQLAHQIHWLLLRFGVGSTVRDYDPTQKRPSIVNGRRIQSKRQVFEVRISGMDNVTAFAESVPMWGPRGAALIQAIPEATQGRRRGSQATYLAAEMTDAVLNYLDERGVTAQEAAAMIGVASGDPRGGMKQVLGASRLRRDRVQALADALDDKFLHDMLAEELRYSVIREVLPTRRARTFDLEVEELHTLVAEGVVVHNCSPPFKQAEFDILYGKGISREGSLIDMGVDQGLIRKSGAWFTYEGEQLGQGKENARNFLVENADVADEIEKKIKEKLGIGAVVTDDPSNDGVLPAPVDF
Mtb bLac sens = beta-lactam sensitization of Mtb H37Rv, H37Rv; M. tuberculosis H37Rv growth with meropenem, percent inhibition; inhibition, % at 25 µM; 0.27% of 330,000 active; AID 434955, 2010; call rule not given here;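 also: growth measured after seven days incubation then overnight dye step; 0% = bacteria only wells and 100% = bacteria with antibiotic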
FBA Mtb inh = Mtb FBA enzyme inhibitors, primary screen, biochemical, fluorescence, strain H37Rv; 2.3% of 360,000 active; inhibition, % at 1 µM; AID 588726, 2011; Fructose-bisphosphate aldolase (Mycobacterium tuberculosis (strain ATCC 25618 / H37Rv)), …; purified M. tuberculosis FBA, fluorescence read-out; in the data active = inhibition above about 27%;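 also: 0% = vehicle and 100% = reference inhibitor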
Mtb FBA inh conf = M. tuberculosis aldolase blockers, biochemical, fluorescence, strain H37Rv, confirmation. purified M. tuberculosis FBA, fluorescence read-out. AID 651616, 2012. inhibition, % at 1 µM. shares compounds with FBA Mtb inh. 78% of 5,600 active; in the data active = inhibition above about 27%;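 also: 0% = vehicle wells and 100% = reference inhibitor wells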
GDH-TPI counter-2 = GDH-TPI coupling enzyme inhibitors, artefact control for M. tuberculosis FBA inhibitor project, biochemical, fluorescence, high throughput. GDH-TPI coupled enzyme counterscreen. inhibition, % at 1 µM. shares compounds with FBA Mtb inh. AID 652141, 2013. 81% of 5,600 active; in the data active = inhibition above about 10%
An asterisk follows results filed as active; ? = inconclusive; . = no result shown; + = active, no number. A selection: hits, their analogues and other compounds. The true share with any hit is near 4.2%. Rule as the data show it, unless noted: active = inhibition above about 30%; inactive = the rest.

SMILES	CCHFV vOTU inh	GDH-TPI counter-1	RecA splice inh	Mtb bLac sens	FBA Mtb inh	Mtb FBA inh conf	GDH-TPI counter-2
COc1ccc(-c2nnc(OC)c3ccccc23)cc1	6	-1	1	0	-2	.	.
CCS(=O)(=O)NCCc1csc(-c2ccc(OC)c(OC)c2)n1	-9	12	-3	-2	55*	-3	-5
CCCCn1c(N)nc2ccccc21	-15	1	-2	4	0	.	.
O=C(CN1C(=O)NC2(CCCC2)C1=O)Oc1ccc2ccc(=O)oc2c1	-319	27	.	1	.	.	.
Cc1csc(NC(=O)c2cc3c(s2)-c2ccccc2OC3)n1	-70	19	-19	1	39*	123*	102*
Cc1cc2n(n1)C(c1ccc(N(C)C)cc1)Nc1ccccc1-2 (stereo unspecified)	-5	29	-6	6	33*	98*	82*
COc1ccc2nc(CC(C)(C)CC(=O)O)c[n+]([O-])c2c1	-51	9	-3	-14	64*	+	+
Cc1nc(N2CCOCC2)c(C#N)c2c1COC(C)(C)C2	-39	-5	-2	0	51*	8	-5
C#CCNC(=O)C[C@H]1C[C@@]2(C(=O)OC)C(=C[C@H](C(C)C)O[C@@H]2C2CC2)N(Cc2ccc3c(c2)OCO3)C1=O	-1	.	.	.	.	.	.
Cn1cc(C(=O)N2CCC3(CC2)OCCO3)c2c3ccccc3n(C)c2c1=O	-35	16	-4	3	40*	79*	59*
CC(C)N1CC(O)=C(c2nc3ccccc3c(=O)[nH]2)C1=N	-8	10	-9	3	44*	+	170*
Cc1cccn2c(=O)c3cc(C(=O)NC4CCCCC4)c(=N)n(CCN4CCOCC4)c3nc12	-39	1	-24	-8	67*	43*	41*
C#CCNC(=O)C[C@H]1C(=O)N(CC=C)C2=CCCC[C@@]21C(=O)OCC	-7	.	.	.	.	.	.
OCCNc1c2ccccc2nc2c(F)c(F)c(F)c(F)c12	-140	2	-28	-5	72*	+	+
CCCc1cc(=O)n2c(nc3ccccc32)[nH]1	-7	14	0	-3	47*	4	-5
C[C@@H]1COc2cc(Br)ccc2S(=O)(=O)N1Cc1cn(Cc2ccc(Br)cc2)nn1	-4	.	.	.	.	.	.
Cc1cc(OCC(=O)NCC(O)c2ccccc2)c2c(C)cc(=O)oc2c1 (stereo unspecified)	-9	2	-1	6	77*	17	-3
COc1ccc(C2CC(c3ccccc3)=NN2c2ccc(Cl)c(C(=O)O)c2)cc1 (stereo unspecified)	-53	7	-129	5	86*	+	+
Cc1ccc(NC(=O)COC(=O)c2ccc([N+](=O)[O-])s2)c(C)c1	-1	6	-1	95	3	.	.
CCC(=O)Nc1ccc(C(=O)COC(=O)c2sc(C)nc2C)cc1	-8	1	.	.	-1	.	.
Cc1cccc(OCCCN2CCC(C(O)(c3ccccc3)c3ccccc3)CC2)c1	10	.	.	.	.	.	.
O=C(N/N=C/c1cccnc1)c1cc(-c2cccs2)nc2ccccc12	-73	16	-1	-3	56*	51*	50*
O=C(NCc1ccccn1)c1coc(=O)c(Br)c1	-26	12	-3	-4	78*	-4	-6
Cc1cccn2c(=O)c3cc(C(=O)NCCc4ccccc4)sc3nc12	-8	6	-15	2	35*	0	2
